Results filed as inconclusive are left out. Active and inactive are the calls of the source. The call rests on the fitted dose curve; in most records, active means well fitted curve in the direction sought with a large enough effect; inconclusive means small, poorly fitted or top-dose-only effect, or another doubt; inactive means no such curve, though single readings can be large; an effect the other way counts as inactive or inconclusive.
How the values were obtained:
NIH3T3 [1] = assay: Cytotoxic Profiling of Annotated Libraries Using Quantitative High-Throughput Screening (AID 1296008); details: Five cell lines viability, CellTiter-Glo ATP luminescence, 48-72 h; max response: stronger effect = lower value; further: nearly all actives have a fitted effect of over 60% in size
Summary of the method: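 Compounds were pin-transferred onto cells and incubated 48 or 72 hr at 37 degree Celsius, 95% humidity. CellTiter-Glo was added, plates sat 10 min at room temperature, then ATP-coupled luminescence was imaged as the viability read-out.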

MCC-13 = assay: qHTS assay to identify novel small-molecules to repurpose for Merkel cell carcinoma treatment (AID 1296009); details: MCC and control cell lines, CellTiter-Glo viability, 72 h; series mostly up to 46 µM; further: nearly all actives have a fitted effect of over 60% in size
Summary of the method: (§1)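 Cells exposed to NPC (8-point) and MIPE (11-point) compound dilutions for 72 hr at 37 degree celsius; viability read by CellTiter-Glo luminescence, normalized to no-cell and DMSO in-plate controls.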

MCC-26 = assay: as above; details: MCC and control cell lines, CellTiter-Glo viability, 72 h; series mostly up to 46 µM
Summary of the method: as §1

MKL-1 = assay: as above; details: MCC and control cell lines, CellTiter-Glo viability, 72 h; series mostly up to 46 µM
Summary of the method: as §1

MKL-2 = assay: as above; details: MCC and control cell lines, CellTiter-Glo viability, 72 h; series mostly up to 46 µM
Summary of the method: as §1

UISO = assay: as above; details: MCC and control cell lines, CellTiter-Glo viability, 72 h; series mostly up to 46 µM
Summary of the method: as §1

WaGa = assay: as above; details: MCC and control cell lines, CellTiter-Glo viability, 72 h; series mostly up to 46 µM
Summary of the method: as §1

C33A = assay: Primary qHTS to identify gynecologic anti-cancer compounds using libraries of approved drugs and bioactive compounds (AID 1345084); details: Gynecologic cancer cell panel viability, ATPlite luminescence, 48 h; series mostly up to 57.5 µM; further: nearly all actives have a fitted effect of over 55% in size
Summary of the method: (§2)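 Cells, 1,000 per well, were allowed to settle for 16 h at 37 C before compound addition. Five concentrations were tested for 48 h, and viability was read by ATPlite luminescence after 15 min at room temperature.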

CAOV3 = assay: as above; details: Gynecologic cancer cell panel viability, ATPlite luminescence, 48 h; series mostly up to 57.5 µM
Summary of the method: as §2

CASKI = assay: as above; details: Gynecologic cancer cell panel viability, ATPlite luminescence, 48 h; series mostly up to 57.5 µM
Summary of the method: as §2

Es-2 = assay: as above; details: Gynecologic cancer cell panel viability, ATPlite luminescence, 48 h; series mostly up to 57.5 µM
Summary of the method: as §2

HeLa = assay: as above; details: Gynecologic cancer cell panel viability, ATPlite luminescence, 48 h; series mostly up to 57.5 µM
Summary of the method: as §2

Hek293T [2] = assay: as above; details: Gynecologic cancer cell panel viability, ATPlite luminescence, 48 h, control line for the selectivity index; series mostly up to 57.5 µM
Summary of the method: as §2

JEG-3 = assay: as above; details: Gynecologic cancer cell panel viability, ATPlite luminescence, 48 h; series mostly up to 57.5 µM
Summary of the method: as §2

OV90 = assay: as above; details: Gynecologic cancer cell panel viability, ATPlite luminescence, 48 h; series mostly up to 57.5 µM
Summary of the method: as §2

PA-1 = assay: as above; details: Gynecologic cancer cell panel viability, ATPlite luminescence, 48 h; series mostly up to 57.5 µM
Summary of the method: as §2

SKOV3 = assay: as above; details: Gynecologic cancer cell panel viability, ATPlite luminescence, 48 h; series mostly up to 57.5 µM
Summary of the method: as §2

HEK293T [3] = assay: qHTS assay to identify novel small-molecules to repurpose for Merkel cell carcinoma treatment (AID 1296009); details: MCC and control cell lines, CellTiter-Glo viability, 72 h; at 44.8 µM (top of the series) unless noted; further: nearly all actives have a fitted effect of over 60% in size
Summary of the method: as §1

NIH3T3 [4] = assay: as above; details: MCC and control cell lines, CellTiter-Glo viability, 72 h; at 44.8 µM (top of the series) unless noted
Summary of the method: as §1
On the % scale 0 is the no-effect control and ±100 the full control effect.

O=C(/C=C/c1ccccc1)NCCO
inactive: max response (NIH3T3 [1]) 3.14% | Potency (MCC-13) | Potency (MCC-26) | Potency (MKL-1) | Potency (MKL-2) | Potency (UISO) | Potency (WaGa) | Potency (C33A) | Potency (CAOV3) | Potency (CASKI) | Potency (Es-2) | Potency (HeLa) | Potency (Hek293T [2]) | Potency (JEG-3) | Potency (OV90) | Potency (PA-1) | Potency (SKOV3)

Nc1cc(-c2ccncc2)c[nH]c1=O
inactive: max response (NIH3T3 [1]) -0.0001% | Potency (MCC-13) | Potency (MKL-1) | Potency (UISO) | Potency (WaGa) | Potency (C33A) | Potency (CAOV3) | Potency (CASKI) | Potency (Es-2) | Potency (HeLa) | Potency (Hek293T [2]) | Potency (JEG-3) | Potency (OV90) | Potency (PA-1)

Cc1onc(-c2c(F)cccc2Cl)c1C(=O)N[C@@H]1C(=O)N2[C@@H]1SC(C)(C)[C@@H]2C(=O)O
inactive: max response (NIH3T3 [1]) -7.78% | outcome (HEK293T [3]) | Potency (CASKI) | Potency (Es-2) | Potency (HeLa) | Potency (Hek293T [2]) | Potency (JEG-3) | Potency (OV90) | Potency (PA-1) | Potency (SKOV3)

CC(=O)c1ccc(OCC(=O)N2CCCCC2)cc1
inactive: outcome (NIH3T3 [1]) | Potency (MCC-13) | Potency (MKL-1) | Potency (MKL-2) | outcome (NIH3T3 [4]) | Potency (UISO) | Potency (WaGa) | Potency (C33A) | Potency (CAOV3) | Potency (CASKI) | Potency (Es-2) | Potency (HeLa) | Potency (Hek293T [2]) | Potency (JEG-3) | Potency (OV90) | Potency (PA-1) | Potency (SKOV3)

CCNc1nc2c(ncn2[C@H]2C[C@H](O)[C@@H](CO)O2)c(=O)[nH]1
inactive: outcome (NIH3T3 [1]) | outcome (HEK293T [3]) | outcome (NIH3T3 [4]) | Potency (C33A) | Potency (CASKI) | Potency (Es-2) | Potency (HeLa) | Potency (Hek293T [2]) | Potency (JEG-3) | Potency (OV90) | Potency (PA-1) | Potency (SKOV3)

CCCOC(=O)c1ccc(O)cc1
inactive: max response (NIH3T3 [1]) 3.51% | Potency (MCC-13) | Potency (MKL-1) | Potency (MKL-2) | Potency (UISO) | Potency (WaGa) | Potency (C33A) | Potency (CAOV3) | Potency (CASKI) | Potency (Es-2) | Potency (HeLa) | Potency (Hek293T [2]) | Potency (JEG-3) | Potency (OV90) | Potency (PA-1) | Potency (SKOV3)

O=C(O)Cc1ccc(-c2ccccc2)cc1
inactive: max response (NIH3T3 [1]) -5.58% | Potency (MCC-13) | Potency (MCC-26) | Potency (MKL-1) | Potency (MKL-2) | Potency (UISO) | Potency (WaGa) | Potency (C33A) | Potency (CAOV3) | Potency (CASKI) | Potency (Es-2) | Potency (HeLa) | Potency (Hek293T [2]) | Potency (JEG-3) | Potency (OV90) | Potency (PA-1) | Potency (SKOV3)

O=C(O)Cc1ccc2c(c1)C(=O)c1ccccc1CO2
inactive: outcome (NIH3T3 [1]) | Potency (MCC-13) | Potency (MKL-1) | Potency (MKL-2) | outcome (NIH3T3 [4]) | Potency (UISO) | Potency (WaGa) | Potency (C33A) | Potency (CAOV3) | Potency (CASKI) | Potency (Es-2) | Potency (HeLa) | Potency (Hek293T [2]) | Potency (JEG-3) | Potency (OV90) | Potency (PA-1) | Potency (SKOV3)

From PubChem BioAssay (NCATS)
